Experimental findings from PubChem BioAssay (NCI) are described below.

This is part of a sample that, as a whole, favours compounds with a hit. Of some 83,000 tested, about 20% had one in any assay.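 Note: values are percent growth. 100 is the growth of untreated cells, values between 100 and 0 indicate rising inhibition; between -100 and 0 indicates cell death.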 A number with no mark means an inactive call. Activity calls are given as the source filed them. How the source made its calls: active means growth percent below 10; inactive means the rest.

Common to all, as to test: NCI-60 one-dose screen, 48 h (100 = growth as untreated, 0 = no growth, -100 = all killed)
Settings in all cases: 10 µM

Test [1] relates to SK-MEL-2 melanoma.
In test [2] the test system is EKVX NSCLC.
Test [3] has as its system SN12C renal.
Test [4] has as its system UO-31 renal.
Test [5] relates to TK-10 renal.
Test [6] deals with ACHN renal.
The subject of test [7] is CAKI-1 renal.
Test [8] concerns A498 renal.
The test system of test [9] is CCRF-CEM leukemia.
The subject of test [10] is MOLT-4 leukemia.
The subject of test [11] is SR leukemia.
For test [12], the system named is RPMI-8226 leukemia.
Test [13] has as its system OVCAR-8 ovarian.
The test system of test [14] is OVCAR-5 ovarian.
The subject of test [15] is SK-OV-3 ovarian.
Test [16] has as its system IGROV1 ovarian.
Test [17] has as its system OVCAR-3 ovarian.
Test [18] relates to HS 578T breast.
Test [19] concerns NCI/ADR-RES ovarian.
Test [20] has as its system OVCAR-4 ovarian.

Turning to `CCOC(=O)/C(=C(\C)N)C1CC(=O)NC1=O` (stereo not given), the growth in test [1] was 123%; in test [2] it was 102%; in test [3], 96.5%; in [4] it was 87.9%; in test [5], 118%; in test [6], 94%. For the same compound, the growth in test [7] is 98.2%; in [8], 107%; in test [9] it was 96.2%; in test [10] it was 104%; in test [11] it was 102%; in [12], 101%. The growth in [13] was 99.7%; in [14], 102%; in test [15], 107%; in test [16] it was 118%; in test [17], 109%; in [18] it was 97.5%. Moreover, the growth in [19] is 92.8%.
For the compound `OCC1OC2C(NC(=S)N2c2ccccc2)C(O)C1O` (stereo not given), the growth was 111% in test [1]; 101% in test [2]; 91.1% in test [3]; 101% in [4]; 109% in test [5]; 103% in [6]. Besides, the growth in test [7] was 91.4%; in test [8] it was 95.1%; in test [9], 93.6%; in [10], 107%; in [11], 95.6%; in test [12], 97.1%. For the same compound, the growth in [13] is 97.2%; in test [14], 105%; in test [20], 110%; in [15], 105%; in test [17] it was 102%; in [18], 88%. For the same compound, the growth in test [19] is 105%.
`O=c1oc2c(cc1-c1ccc(F)cc1)C(O)Oc1ccccc1-2` (stereo not given): the growth in test [1] was 76.1%; in test [2], 51.2%; in test [3] it was 95.4%; in test [4] it was 84.1%; in test [5], 72.3%; in test [6] it was 94.4%. In addition, the growth in [7] was 74%; in test [8], 89.5%; in [9], 113%; in [10] it was 68.3%; in [11], 58.1%; in test [12], 90.8%. In addition, the growth was 100% in test [13]; 96.2% in test [14]; 90.6% in test [20]; 105% in [15]; 80.4% in test [17]; 16.6% in test [18]. For the same compound, in test [19], the growth was 54.5%.
As for `CCOC(=O)CC(S(=O)(=O)c1ccccc1)S(=O)(=O)c1ccccc1`, the growth in [1] was 97.4%; in test [2] it was 113%; in test [3] it was 95.7%; in test [4] it was 72.4%; in test [5], 56.4%; in [6], 63.6%. For the same compound, the growth in test [7] was 90.1%; in test [8], 115%; in [9], 62.7%; in test [10] it was 87.1%; in test [11], 89.1%; in [12], 97.4%. The growth in [13] is 103%; in test [14] it was 109%; in test [20], 94%; in test [15], 112%; in test [16], 107%; in test [17], 63.1%. The values for the growth in [18] and in test [19] were 105% and 104%, respectively.
Turning to `COc1ccc(Cl)cc1Nc1nc(C(F)(F)F)ccc1C(=O)N/N=C/c1cc(OC)c(OC)c(OC)c1`, the growth was 9.11% (active) in [1]; 32.6% in [2]; 25.1% in [3]; 15.4% in test [4]; 20.2% in [5]; 16% in test [6]. Moreover, the growth in [7] was 27.6%; in [8], 26.8%; in [9] it was 9.22% (active); in test [10] it was 9.62% (active); in [11], 14.1%; in test [12], 23%. Also, the growth was 53.2% in test [13]; 62.4% in [14]; 23.7% in test [20]; 34.9% in test [15]; 10.2% in [17]; -11.3% (active) in test [18]. Besides, the growth in [19] is 0.977% (active).
As for `COc1cc(/C=C2\CCCC3=C2N=C2SC(C)=CN2C3c2cc(OC)c(OC)c(OC)c2)cc(OC)c1OC` (stereo not given), the growth is -19.6% (active) in [1]; 19.6% in test [2]; -23.6% (active) in test [3]; -37.2% (active) in test [4]; 2.25% (active) in test [5]; -78.6% (active) in [6]. Also, the growth is 11.1% in [7]; -30.9% (active) in test [8]; 1.41% (active) in [9]; 1.02% (active) in [10]; 0.0832% (active) in test [11]; -17% (active) in [12]. The growth in test [13] is -9.4% (active); in test [14], -15% (active); in test [20], 39.6%; in [15], 19.3%; in [16], 2.86% (active); in test [17], -2.36% (active). Besides, the growth in test [18] is 49.9%; in [19], 1.74% (active).
For the compound `O=C(CSc1nccc(Nc2cccc3ccccc23)n1)c1ccc(Cl)cc1`, the growth in test [1] is 102%; in test [2] it was 76.9%; in test [3], 82.6%; in test [4] it was 49.8%; in [5], 112%; in test [6] it was 91.7%. For the same compound, the growth was 60.3% in test [7]; 105% in test [8]; 83.1% in test [9]; 88.1% in [10]; 90.9% in test [11]; 80% in test [12]. In addition, the growth was 92.3% in [13]; 87.4% in test [14]; 98.7% in test [20]; 86.4% in test [15]; 69% in test [16]; 99.5% in test [17]. Besides, the growth in [18] was 99.7%; in [19], 93.7%.
Consider `CCN(CC)CCCC(Nc1c2ccc(Cl)cc2nc2ccc(OC)cc12)c1ccc(F)cc1` (stereo not given), for which the growth is 116% in [1]; 40.2% in test [2]; 25.7% in test [3]; -43.3% (active) in test [4]; -59.6% (active) in [5]; -58.9% (active) in test [6]. Further, the growth was 87.6% in test [7]; 59.5% in test [8]; -18.5% (active) in [9]; 2.74% (active) in test [10]; -13.9% (active) in test [11]; -33.3% (active) in test [12]. In addition, the growth in [13] was 15.2%; in test [14], 61.7%; in [20], 12.6%; in test [16], 41.5%; in test [17] it was 108%; in test [18], 84%. In test [19], the growth was 28.9%.
